Screening results from PubChem BioAssay.
KLF5 inh = inhibitors of KLF5 expression. DLD-1 KLF5 promoter-luciferase reporter, luminescence. inhibition, % at 5 µM. 0.23% of 290,000 active;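 active means inhibition above a per-plate limit of that plate's mean compound inhibition plus 3 SD, cut at about 60% in these data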;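 further: 0% = DMSO wells and 100% = LY294002 at 200 µM; higher means less KLF5 promoter-driven luciferase light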
APP 5UTR inh = APP translation inhibition. SH-SY5Y APP 5'UTR-luciferase reporter, luminescence. inhibition, % at 2 µM. 0.82% of 190,000 active. AID 1285;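 active means inhibition above a set limit, derived from the sample mean plus 3 SD, cut at about 45% in these data; inconclusive means one replicate passes the limit while the other fails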
Ba/F3 V617F tox = lowers viability of Ba/F3 cells expressing EpoR and JAK2V617F; ATP luminescence; inhibition, % at 5.6 µM; 1.1% of 220,000 active; AID 1446;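 active means inhibition above the campaign mean plus 3 SD over all tested compounds, cut at about 24% in these data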;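 further: cytokine-independent growth of Ba/F3 cells driven by EpoR plus mutant JAK2; 0% = DMSO-treated cells and 100% = JAK inhibitor I control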
BaF3 parental = parental Ba/F3 viability inhibition as JAK2V617F counter-screen; inhibition, % at 5.6 µM; AID 1486; 1.1% of 220,000 active; CellTiter-Glo ATP luminescence;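 active means inhibition above a per-campaign cutoff, the mean inhibition of all tested compounds plus 3 SD, cut at about 27% in these data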;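 further: 0% = DMSO wells and 100% = JAK Inhibitor I control wells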
IEC-6 cytotox = counter-screen for KLF5 inhibitors: cytotoxicity in IEC-6 cells. IEC-6 cytotoxicity, luminescence viability. inhibition, % at 5 µM. 0.78% of 290,000 active; in the data active means inhibition above about 22%;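 further: 0% = plate median of test compound wells and 100% = cytotoxic reference compound wells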
aSyn UTR inh = 5' untranslated region of α-synuclein, MLPCN primary screen | 0.82% of 300,000 active | inhibition, % (tested at 7.5 µM) | AID 1813 | alpha-synuclein 5'UTR reporter, inhibitor activity; in the data active means inhibition above about 60%; inconclusive means no clear call, values can overlap the other calls;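 further: H4 neuroglioblastoma cells stably carrying SNCA 5'UTR luciferase fusion; 0% = DMSO wells and 100% = positive control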
An asterisk follows results filed as active; ? = inconclusive; · = no result given. Only some compounds are listed: those with a hit (about 2.2% of all), similar ones and a draw of the others.

SMILES	KLF5 inh	APP 5UTR inh	Ba/F3 V617F tox	BaF3 parental	IEC-6 cytotox	aSyn UTR inh
CCC(=O)N1c2ccc(S(=O)(=O)N3CCN(c4ccc([N+](=O)[O-])cc4)CC3)cc2CC1C (configuration not stated)	1	·	·	·	4	21
CCOC(=O)/C=c1\s/c(=C\c2c(OC)ccc3ccccc23)c(=O)n1CC(=O)NCC1CCCO1 (configuration not stated)	-6	0	-1	6	0	71*
CCc1nnc(N/N=C/c2ccc(N3CCC(C)CC3)c([N+](=O)[O-])c2)n1N	-30	3	1	5	6	0
COc1ccc(C(=O)c2c(-c3cccc(C)c3)oc3ccc(N4CCOCC4)cc23)cn1	-21	·	·	·	-11	5
CN(C)CCNC(=O)C1(O)c2cc(Br)ccc2NC(=O)N1c1ccc(Cl)cc1 (configuration not stated)	-34	·	·	·	3	-12
CCOc1ccc(OCc2cccc(C(=O)N3CCCCCC3)c2)cc1	-61	-113	0	11	0	76*
COc1ccc(S(=O)(=O)NC2CC(=O)N(c3cccc(F)c3)C2)cc1OC (configuration not stated)	·	·	·	·	·	11
CCC(O)C1CCN(C(=O)c2cc(COc3ccc4ncccc4c3)on2)CC1 (configuration not stated)	42	4	47*	68*	14	9
COc1cc(-c2nnc(SCC(=O)N(Cc3ccccc3)C(C)(C)C)o2)cc(OC)c1OC	-9	-2	2	96*	6	0
C/C(N)=C(/C#N)C(=O)COC(=O)CSc1ccccc1	-1	-11	3	4	1	19
CC(NC(=O)CSc1ncccn1)c1ccc(Cl)cc1Cl (configuration not stated)	-22	-8	-3	9	-7	-2
Oc1ccccc1-c1cc(C(F)(F)C(F)F)nc(-c2ccccc2)n1	1	-1	-1	0	-8	·
O=C(c1ccncc1)N(Cc1cc2ccccc2[nH]c1=O)C1CCCCC1	22	12	40*	29*	8	29
COc1cc(OC)c(C2N(C)c3ccccc3N2C)cc1OC	24	-11	53*	59*	-2	-6
COc1ccccc1OCC(=O)NCC1CCCN(Cc2cnn(C)c2C)C1 (configuration not stated)	-11	·	·	·	2	9
CCN(CC)c1ccc(NC(=O)COc2ccc(C#N)cc2)cc1S(=O)(=O)Nc1ccc(OC)cc1	6	-19	0	4	-6	35
COc1ccc(N(CC(=O)Nc2cc(Cl)ccc2OC)S(=O)(=O)c2c(C)noc2C)cc1	-1	54*	8	54*	3	71*
COC(=O)c1ccc(COC(=O)CNC(=O)c2cccs2)cc1	-21	·	·	·	-6	2
CC(C)(C)NS(=O)(=O)c1ccc(CCC(=O)NCc2ccccn2)cc1	-20	·	·	·	0	18
CCc1ccccc1NC(=O)CN(C)C(=O)Cn1ncc(Cl)c(Cl)c1=O	-1	97*	3	3	9	-63
CC(=O)NC1=NN(C(C)=O)C(C)(c2ccc3ccccc3c2)S1 (configuration not stated)	-26	12	0	9	6	-5
C=CCn1c(NCCc2ccccc2)nc2c1c(=O)n(C)c(=O)n2C	-27	-1	5	31*	-1	11
Cc1cc(NC(=O)c2ccc3c(c2)OCCO3)no1	-104	-106	-2	2	-3	62*
Cc1cccc(N2CCN(C(=S)Nc3ccc4nc(N5CCN(C)CC5)cc(C)c4c3)CC2)c1C	-24	87*	-2	2	-1	95*
O=C(NCCc1ccccc1)c1ccc2nccnc2c1	-23	-75	0	4	4	63*
SMILES	KLF5 inh	APP 5UTR inh	Ba/F3 V617F tox	BaF3 parental	IEC-6 cytotox	aSyn UTR inh
COc1ccc(N2CCN(c3nc4cc(C)ccc4cc3C=O)CC2)cc1	-7	·	·	·	-3	-37
Cc1nc(N2CCN(C)CC2)c2sc(=S)n(-c3ccccc3)c2n1	-23	-11	5	5	-1	-31
CC(C)(C)C1CCC(OC(=O)C[N+]2(C)CCCC2)CC1 (configuration not stated)	-15	-12	32*	36*	-2	6
Cc1cccc(NC(=O)c2onc3c2CCCC3)n1	-51	-158	-1	-1	10	86*
C=CCc1ccccc1OCC(=O)NNC(=S)NCc1ccccc1	-51	·	·	·	0	7
NS(=O)(=O)c1ccc(Oc2ccc(S(N)(=O)=O)cc2)cc1	-45	-15	6	9	-2	8
Cc1ccnc(NC(=O)c2sc3ccccc3c2Cl)c1	-122	-148	-2	4	1	78*
FC(F)(F)c1ccc2c(c1)n(Cc1ccccc1)c1[n+]2CCCCC1	-9	-5	22	35*	-3	15
Clc1ccc(Cn2c(/C=C/c3ccco3)nc3ccccc32)cc1	-13	-10	-2	27*	4	-13
Cc1ccc(N(C(=O)CNC(=O)c2ccco2)C(C(=O)NC2CCCCC2)c2cccnc2)cc1C (configuration not stated)	-27	·	·	·	1	-15
CC12CN(NC(=O)c3ccccc3F)C3(C#N)CC1CCC23C (configuration not stated)	-4	-7	5	90*	4	-10
O=C(CCc1ccccc1)Nc1ccncc1	-15	-20	-3	-4	-2	-11
C(#Cc1ccccc1)C[N+]1(CC#Cc2cccc3ccccc23)CCOCC1	-7	-1	56*	50*	-4	·
CC(=O)NS(=O)(=O)c1ccc(NC(=O)CCC2CCCC2)cc1	-9	52*	0	3	5	7
CCOc1ccc(S(=O)(=O)N2CCN(S(=O)(=O)c3ccc(OCC)cc3)C(C)C2)cc1 (configuration not stated)	-6	52*	-3	1	-5	-3
O=C(c1ccccc1)N1N=C(c2ccccc2)CC1(O)C(F)(F)F (configuration not stated)	-21	·	·	·	5	1
CCCC(=O)NC(=S)Nc1cccc(-c2nc3ncccc3o2)c1	-26	-20	-1	79*	0	12
COc1cccc(CNC(=O)N2CCN(S(=O)(=O)c3ccc(C)cc3)CC2)c1	-10	·	·	·	6	4
COc1ccc(NS(=O)(=O)c2cc(NC(=O)c3cnc(C)cn3)ccc2N2CCCC2)cc1	-22	-24	4	7	4	-16
CCc1nnc(NC(=O)c2cccc(C(=O)Nc3nnc(CC)s3)n2)s1	54	85*	3	12	93*	66*
COC(=O)c1[nH]c2c(c1C)C(=O)CC(c1cc(OC)ccc1OC)C2 (configuration not stated)	5	0	3	5	6	-29
Cc1cccc2nc(COc3ccc(-c4ccccc4)cc3)cn12	-27	-39	44*	38*	2	-121
Cc1cc(C)c(OCC(=O)OCC(=O)NCCC2=CCCCC2)c(C)c1	·	·	·	·	·	0
Cc1cc2c(NCc3ccccc3)ncnc2s1	-17	·	·	·	7	25
CN1/C(=C\C=N\NC(=O)c2ccc(O)cc2)C(C)(C)c2ccccc21	-10	-1	37*	42*	3	8
CCN(CC)S(=O)(=O)c1cccc(C(=O)NCC2CCCCC2)c1	-14	·	·	·	5	-6
O=C(Cc1ccc(S(=O)(=O)N2CCOCC2)s1)N1CCN(S(=O)(=O)c2cccc(Cl)c2)CC1	·	·	·	·	·	19
COc1cccc(Cn2c(NCc3ccco3)nc3c2c(=O)n(C)c(=O)n3C)c1	8	-10	59*	86*	10	-17
